The supplement of paper PMC6555819

Experiments:
Assay in all cases: PBM binding z-score (relative to random genomic background probes); higher = stronger binding; sequences stand for … in GC…GCGATTGACAGCGTAGAATGAAGG
[1] = system: FXR:RXRa (NR concentration 270 nM, RXRa partner concentration 90 nM)
How it was run: (§1)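 Ligand-free nuclear receptor dimers were bound for 1 h to custom Agilent 4×180K protein-binding microarrays. Detection used antibodies against each partner (one per run). Binding z-scores rest on regression-normalized fluorescence, with random background probes as the reference.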

[2] = system: LXRa:RXRa (NR concentration 270 nM, RXRa partner concentration 90 nM)
How it was run: as §1

[3] = system: LXRa homodimer (NR concentration 270 nM)
How it was run: as §1

[4] = system: LXRb:RXRa (NR concentration 270 nM, RXRa partner concentration 90 nM)
How it was run: as §1

[5] = system: LXRb homodimer (NR concentration 270 nM)
How it was run: as §1

[6] = system: PPARa:RXRa (NR concentration 270 nM, RXRa partner concentration 90 nM)
How it was run: as §1

[7] = system: PPARg:RXRa (NR concentration 180 nM, RXRa partner concentration 90 nM)
How it was run: as §1

[8] = system: PPARg:RXRa 270nM:90nM, anti-RXR (NR concentration 270 nM, RXRa partner concentration 90 nM)
How it was run: as §1

[9] = system: PPARg:RXRa 30nM:10nM, anti-RXR (NR concentration 30 nM, RXRa partner concentration 10 nM)
How it was run: as §1

[10] = system: PPARg:RXRa 90nM:30nM, anti-RXR (NR concentration 90 nM, RXRa partner concentration 30 nM)
How it was run: as §1

Sequence	PBM binding z-score [1]	PBM binding z-score [2]	PBM binding z-score [3]	PBM binding z-score [4]	PBM binding z-score [5]	PBM binding z-score [6]	PBM binding z-score [7]	PBM binding z-score [8]	PBM binding z-score [9]	PBM binding z-score [10]
CAAACTAGGTCACCGGAAGGTCAAAATCCGCATG	5.79	5.77	4.45	5.33	1.71	6.21	9.82	7.79	5.96	7.63
CGAATTAGGTCAGAACAGGACAGTGAAGGATGAT	1.56	1.31	0.144	0.781	0.086	3.41	4.98	4.59	2.05	3.65
CTACCAAGGTGAACAAGGTCGTGGATTACTATTC	1.7	1.56	-0.154	1.73	-0.448	2.96	1.5	1.61	0.053	0.918
AGAATGAGGTTTTTAAGATCAGGGAATTGCGGTC	-0.295	-0.436	-0.308	-0.234	-0.216	0.0197	0.144	0.00452	0.119	-0.139
ACTAGCAGGCCAAGTTTGGGTCACTCATACAAAG	0.242	0.317	-0.104	0.786	-0.557	1.28	0.573	0.501	-0.211	-0.146
TCTCGGAGGACACGAAAGATCAGAGCTCGACATC	-0.277	0.0528	-0.431	-0.144	-0.969	0.328	0.493	0.915	2.54	1.17
TCTGCTAGGTCAACTATGGTCAGCTAATCTGCTA	4.09	3.35	0.302	2.35	0.258	3.65	2.72	3.29	2.15	2.81
TCGAGGAGGTTACCAATGGGGCATTCAGCTTTCT	0.893	2.72	-0.21	2.47	-0.369	2.29	0.171	1.2	1.46	1.09
ATCTCTAGGTAATACTCAGTTCAGTGAAGAACGC	0.748	1.03	1.19	0.468	1.55	0.541	0.424	0.567	0.572	0.52
CCTACTGGGCCAAGGGTCATTGATTCCAATGCTC	2.79	2.59	0.211	2.63	-0.578	5.27	10.2	9.04	8.43	10.2
CGTCCAAGGTCAGAGAAGTCAGTGAATGCCGAGT	4.48	2.9	0.222	2.17	-0.0616	3.73	1.89	2.54	0.704	1.5
GCAGACAGGTGACACGCAGGTAACTCAGGGTGGC	-0.0725	-0.255	-0.585	-0.69	-1.06	0.614	0.69	-0.241	-0.412	-0.395
TCTAATAGTTGATTAGGGCAACCGAAACAGCGGA	-0.0644	0.461	-0.078	0.136	-0.225	1.23	0.375	1.85	3.3	2.53
CCTTCTGGGCCATCAGGTCATTGATATCAACGTT	1.65	1.19	0.846	1.44	0.0435	2.69	2.21	3.33	1.09	2.63
CCTGCTATGTCATGGTCAGCTAATCTACAGTATG	0.128	-0.0634	-0.269	-0.0445	-0.226	-0.318	0.0811	-0.104	0.0801	0.346
CCTACTGGGCCAATGGTCATTGATTCCAATGCTC	-0.623	-0.68	-0.691	-0.531	-0.674	1.86	4.15	5.51	3.81	6.38
GCTTACGGGGCAAAGGTTATAGCATGAATAGAAT	2.32	2.71	0.016	3.48	0.208	5.38	8.91	8.3	7.37	9.06
AGAATGAGGTAATTAAGATCAGGGAATTGCGGTC	0.0653	0.204	-0.0232	-0.116	-0.24	0.241	0.544	0.141	-0.00971	-0.0571
ATCTCGAGGTAACAAGTTCAGTGAAAGAGAGGAC	0.617	0.888	0.333	0.61	0.253	1.51	0.717	0.867	-0.0837	0.456
GATACAGGGTCGAGGCCAGAGTACGCGTATTGAT	0.882	0.531	-0.581	0.3	-1.21	1.99	1.21	0.874	0.198	0.515
CGAACTAGGTCAAGGAAAGTGAATCTCCGCACGC	2.69	1.93	-0.152	1.2	-0.225	4.55	7.18	6.18	3.7	5.66
CCTAGTTGGTTAGGAGGTCACACACCGGATATGA	3.07	3.38	2.02	3.21	0.635	4.02	2.54	3.3	1.25	2.81
TTACCAAGGTGTAAGGTCGTTGATGCACGCCTTG	0.533	0.628	-0.156	0.478	-0.764	2.06	2.4	4.03	1.99	3.46
CCGACTGGGGCAAAGGTAACCATACTCAGTACGA	0.167	0.164	-0.55	0.446	-1.32	4.5	8.83	7.71	7.84	8.13
